Test results: the supplement of paper PMC11732987, “Enantioselective OTUD7B fragment discovery through chemoproteomics screening and high-throughput optimisation” (Communications Chemistry, 2025)

Key:
Test in all cases: log2 ratio of Biotin-Ahx-Ub-VS probe labelling (fragment/DMSO); higher = less target engagement (more negative = stronger competition), active = hit call of the paper (q ≤ 0.05, log2 ratio ≤ -1)
Conditions in all cases: compound concentration: 200 uM; treatment time: 3 h
USP34 = USP34 (UniProt Q70CQ2)
Sequence of USP34 (Q70CQ2 whole entry, the tested form may be a part): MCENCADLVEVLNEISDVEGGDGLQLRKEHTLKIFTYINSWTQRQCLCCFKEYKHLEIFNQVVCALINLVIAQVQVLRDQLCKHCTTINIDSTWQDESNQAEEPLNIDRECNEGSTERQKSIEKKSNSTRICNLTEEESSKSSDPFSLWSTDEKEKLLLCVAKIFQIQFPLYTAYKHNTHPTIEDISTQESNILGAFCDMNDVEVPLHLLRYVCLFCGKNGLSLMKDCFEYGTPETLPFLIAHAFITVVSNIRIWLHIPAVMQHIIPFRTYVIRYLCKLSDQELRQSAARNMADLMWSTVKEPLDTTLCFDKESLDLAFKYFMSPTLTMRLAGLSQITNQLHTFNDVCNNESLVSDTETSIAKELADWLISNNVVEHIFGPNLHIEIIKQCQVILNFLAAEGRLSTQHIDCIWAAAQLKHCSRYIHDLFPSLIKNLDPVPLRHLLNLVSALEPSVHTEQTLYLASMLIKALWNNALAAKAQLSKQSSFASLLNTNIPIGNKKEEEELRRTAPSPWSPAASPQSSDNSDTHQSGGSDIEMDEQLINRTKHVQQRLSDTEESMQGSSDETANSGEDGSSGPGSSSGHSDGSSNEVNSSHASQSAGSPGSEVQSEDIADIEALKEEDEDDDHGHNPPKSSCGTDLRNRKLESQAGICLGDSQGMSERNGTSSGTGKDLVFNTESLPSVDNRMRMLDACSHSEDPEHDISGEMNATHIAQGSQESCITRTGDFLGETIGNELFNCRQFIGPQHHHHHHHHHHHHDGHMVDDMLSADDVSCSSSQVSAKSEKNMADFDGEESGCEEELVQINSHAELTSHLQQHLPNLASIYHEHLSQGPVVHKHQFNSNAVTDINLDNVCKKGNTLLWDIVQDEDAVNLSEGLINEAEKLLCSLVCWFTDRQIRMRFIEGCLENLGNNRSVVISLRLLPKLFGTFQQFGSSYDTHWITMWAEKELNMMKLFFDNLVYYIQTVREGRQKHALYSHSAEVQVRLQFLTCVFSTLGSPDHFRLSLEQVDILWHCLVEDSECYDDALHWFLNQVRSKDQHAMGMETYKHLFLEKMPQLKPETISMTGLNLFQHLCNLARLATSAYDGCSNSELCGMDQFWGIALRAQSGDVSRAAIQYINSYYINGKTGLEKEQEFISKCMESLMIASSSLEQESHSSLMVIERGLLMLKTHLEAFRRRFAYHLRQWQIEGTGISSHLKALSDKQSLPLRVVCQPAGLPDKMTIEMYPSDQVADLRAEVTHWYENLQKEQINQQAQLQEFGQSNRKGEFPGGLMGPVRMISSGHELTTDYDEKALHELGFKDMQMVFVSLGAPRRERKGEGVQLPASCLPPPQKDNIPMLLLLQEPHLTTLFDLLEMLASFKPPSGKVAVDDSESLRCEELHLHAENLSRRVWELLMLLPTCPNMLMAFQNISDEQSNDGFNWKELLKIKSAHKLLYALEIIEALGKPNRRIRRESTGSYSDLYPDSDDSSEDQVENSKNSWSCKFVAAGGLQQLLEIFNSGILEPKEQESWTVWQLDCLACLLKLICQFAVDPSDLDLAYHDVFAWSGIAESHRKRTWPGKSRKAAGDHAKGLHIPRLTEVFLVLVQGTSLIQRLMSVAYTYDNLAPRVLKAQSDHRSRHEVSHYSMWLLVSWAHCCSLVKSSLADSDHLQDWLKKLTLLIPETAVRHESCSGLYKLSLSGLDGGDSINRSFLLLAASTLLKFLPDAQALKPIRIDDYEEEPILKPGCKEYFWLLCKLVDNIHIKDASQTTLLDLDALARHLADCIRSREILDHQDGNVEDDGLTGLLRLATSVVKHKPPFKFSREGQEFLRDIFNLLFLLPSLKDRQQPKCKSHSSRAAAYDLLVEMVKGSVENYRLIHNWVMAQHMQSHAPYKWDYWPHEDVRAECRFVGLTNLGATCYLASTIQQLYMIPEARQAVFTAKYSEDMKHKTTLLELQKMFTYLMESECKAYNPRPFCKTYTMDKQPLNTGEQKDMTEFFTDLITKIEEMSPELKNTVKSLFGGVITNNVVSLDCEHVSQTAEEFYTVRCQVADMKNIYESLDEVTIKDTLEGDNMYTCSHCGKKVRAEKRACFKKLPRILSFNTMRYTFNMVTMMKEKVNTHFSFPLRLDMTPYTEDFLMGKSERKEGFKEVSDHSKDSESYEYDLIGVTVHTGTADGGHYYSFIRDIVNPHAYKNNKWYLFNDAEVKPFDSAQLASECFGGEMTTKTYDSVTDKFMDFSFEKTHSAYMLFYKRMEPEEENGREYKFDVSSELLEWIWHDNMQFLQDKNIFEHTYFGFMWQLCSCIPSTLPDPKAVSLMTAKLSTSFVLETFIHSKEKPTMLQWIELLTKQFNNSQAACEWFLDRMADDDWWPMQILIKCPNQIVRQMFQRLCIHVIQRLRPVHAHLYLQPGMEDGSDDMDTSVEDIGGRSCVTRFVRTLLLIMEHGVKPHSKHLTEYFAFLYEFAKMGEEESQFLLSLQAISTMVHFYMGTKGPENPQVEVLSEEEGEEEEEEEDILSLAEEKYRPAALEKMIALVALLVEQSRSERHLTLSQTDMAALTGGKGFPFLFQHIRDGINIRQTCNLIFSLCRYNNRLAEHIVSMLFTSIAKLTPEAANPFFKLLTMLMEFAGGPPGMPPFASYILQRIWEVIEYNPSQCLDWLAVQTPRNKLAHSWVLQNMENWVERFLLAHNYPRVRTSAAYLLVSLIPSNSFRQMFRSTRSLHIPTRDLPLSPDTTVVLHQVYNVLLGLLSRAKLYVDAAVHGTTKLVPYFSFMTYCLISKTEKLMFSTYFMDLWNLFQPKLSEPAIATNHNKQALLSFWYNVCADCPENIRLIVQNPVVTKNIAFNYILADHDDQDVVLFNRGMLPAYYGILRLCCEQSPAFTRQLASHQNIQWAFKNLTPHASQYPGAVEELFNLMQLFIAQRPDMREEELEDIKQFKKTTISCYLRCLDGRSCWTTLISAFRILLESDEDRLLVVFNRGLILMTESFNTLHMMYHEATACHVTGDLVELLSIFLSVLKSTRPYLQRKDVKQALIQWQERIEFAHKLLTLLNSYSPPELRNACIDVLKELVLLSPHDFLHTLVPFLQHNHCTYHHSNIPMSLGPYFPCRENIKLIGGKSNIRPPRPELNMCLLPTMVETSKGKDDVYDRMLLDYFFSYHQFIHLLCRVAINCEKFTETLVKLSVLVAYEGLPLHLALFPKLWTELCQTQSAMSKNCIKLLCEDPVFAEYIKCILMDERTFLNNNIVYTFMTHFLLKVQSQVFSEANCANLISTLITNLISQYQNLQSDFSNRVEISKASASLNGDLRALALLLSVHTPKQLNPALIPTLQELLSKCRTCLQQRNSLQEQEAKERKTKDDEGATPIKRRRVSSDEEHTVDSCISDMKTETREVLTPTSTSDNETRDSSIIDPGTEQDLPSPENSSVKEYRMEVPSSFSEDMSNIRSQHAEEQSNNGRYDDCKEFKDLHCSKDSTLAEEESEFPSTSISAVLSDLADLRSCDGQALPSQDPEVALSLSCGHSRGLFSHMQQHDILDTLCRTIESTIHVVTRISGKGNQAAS
How it was run: (§1)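 Labelling with Biotin-Ahx-Ub-VS (0.5 µM final, 1 h) followed a 3 h triplicate treatment of HEK293T lysate (495 µg per sample, Tris/CHAPS/IGEPAL buffer with protease inhibitors) with fragment at 200 µM or vehicle. Labelled DUBs were NeutrAvidin-enriched, digested with LysC and trypsin, and run by diaPASEF LC-MS/MS. The values, average log2 fragment/vehicle ratios by unpaired t-test, come from global-median-normalised Spectronaut label-free quantities. Proteins with ≥2 unique peptides were used.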

USP36 = target: T1, USP36 (UniProt Q9P275)
T1 sequence (whole entry): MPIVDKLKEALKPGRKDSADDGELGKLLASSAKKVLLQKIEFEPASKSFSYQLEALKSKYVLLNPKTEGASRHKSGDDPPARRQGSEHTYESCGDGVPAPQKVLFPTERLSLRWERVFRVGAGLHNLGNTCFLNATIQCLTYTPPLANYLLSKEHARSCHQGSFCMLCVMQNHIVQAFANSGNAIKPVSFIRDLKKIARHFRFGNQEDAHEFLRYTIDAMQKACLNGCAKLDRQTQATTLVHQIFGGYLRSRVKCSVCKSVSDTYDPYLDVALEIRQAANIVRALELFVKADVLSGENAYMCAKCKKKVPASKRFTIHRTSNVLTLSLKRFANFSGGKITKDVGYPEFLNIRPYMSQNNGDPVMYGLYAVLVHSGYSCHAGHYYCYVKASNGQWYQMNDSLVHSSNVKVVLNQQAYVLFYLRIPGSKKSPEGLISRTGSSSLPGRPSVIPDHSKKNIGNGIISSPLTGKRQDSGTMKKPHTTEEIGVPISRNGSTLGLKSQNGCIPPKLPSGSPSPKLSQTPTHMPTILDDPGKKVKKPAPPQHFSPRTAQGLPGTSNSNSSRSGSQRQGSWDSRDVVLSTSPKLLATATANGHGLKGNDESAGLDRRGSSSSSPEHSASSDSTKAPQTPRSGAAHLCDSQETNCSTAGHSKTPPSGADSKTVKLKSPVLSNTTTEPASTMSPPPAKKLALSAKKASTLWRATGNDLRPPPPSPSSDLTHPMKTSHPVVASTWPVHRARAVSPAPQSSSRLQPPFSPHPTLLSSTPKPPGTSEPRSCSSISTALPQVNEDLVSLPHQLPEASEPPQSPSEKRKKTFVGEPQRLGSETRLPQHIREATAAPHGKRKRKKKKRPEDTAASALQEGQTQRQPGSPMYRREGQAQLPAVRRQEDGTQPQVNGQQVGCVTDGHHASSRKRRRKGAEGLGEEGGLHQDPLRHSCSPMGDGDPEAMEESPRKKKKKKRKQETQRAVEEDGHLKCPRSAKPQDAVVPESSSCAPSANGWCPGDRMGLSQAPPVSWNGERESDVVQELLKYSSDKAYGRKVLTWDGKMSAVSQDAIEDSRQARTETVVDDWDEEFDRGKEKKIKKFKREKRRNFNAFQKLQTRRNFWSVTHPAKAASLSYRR
How it was run: as §1

USP38 = target: T2, USP38 (UniProt Q8NB14)
T2 sequence (whole entry): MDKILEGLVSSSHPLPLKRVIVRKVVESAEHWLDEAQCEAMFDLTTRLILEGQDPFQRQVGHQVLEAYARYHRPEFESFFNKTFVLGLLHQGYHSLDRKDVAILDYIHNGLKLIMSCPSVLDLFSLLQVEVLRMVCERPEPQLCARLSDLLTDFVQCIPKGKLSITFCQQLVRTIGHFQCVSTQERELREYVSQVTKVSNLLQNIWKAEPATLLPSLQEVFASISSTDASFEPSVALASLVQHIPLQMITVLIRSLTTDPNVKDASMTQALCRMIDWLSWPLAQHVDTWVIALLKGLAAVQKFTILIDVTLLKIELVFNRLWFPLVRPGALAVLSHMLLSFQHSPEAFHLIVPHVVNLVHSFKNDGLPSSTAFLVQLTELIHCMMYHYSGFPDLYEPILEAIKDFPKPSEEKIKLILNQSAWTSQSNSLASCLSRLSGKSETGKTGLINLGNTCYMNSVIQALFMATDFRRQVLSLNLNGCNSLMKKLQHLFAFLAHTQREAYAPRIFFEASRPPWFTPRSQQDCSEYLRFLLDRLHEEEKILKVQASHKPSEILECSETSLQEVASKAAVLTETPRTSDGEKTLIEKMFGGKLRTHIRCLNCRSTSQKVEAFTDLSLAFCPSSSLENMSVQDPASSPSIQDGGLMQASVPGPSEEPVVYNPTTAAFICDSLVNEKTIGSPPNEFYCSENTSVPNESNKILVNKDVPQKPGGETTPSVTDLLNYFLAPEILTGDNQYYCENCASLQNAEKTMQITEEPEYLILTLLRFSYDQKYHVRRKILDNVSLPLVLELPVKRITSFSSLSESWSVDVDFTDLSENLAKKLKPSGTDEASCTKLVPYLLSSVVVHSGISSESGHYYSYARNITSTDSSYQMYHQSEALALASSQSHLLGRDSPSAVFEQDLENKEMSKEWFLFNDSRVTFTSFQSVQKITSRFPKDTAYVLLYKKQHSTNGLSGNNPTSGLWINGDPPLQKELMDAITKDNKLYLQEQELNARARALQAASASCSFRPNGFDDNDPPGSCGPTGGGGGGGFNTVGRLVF
How it was run: as §1

USP39 = target: T3, USP39 (UniProt Q53GS9)
T3 sequence (whole entry): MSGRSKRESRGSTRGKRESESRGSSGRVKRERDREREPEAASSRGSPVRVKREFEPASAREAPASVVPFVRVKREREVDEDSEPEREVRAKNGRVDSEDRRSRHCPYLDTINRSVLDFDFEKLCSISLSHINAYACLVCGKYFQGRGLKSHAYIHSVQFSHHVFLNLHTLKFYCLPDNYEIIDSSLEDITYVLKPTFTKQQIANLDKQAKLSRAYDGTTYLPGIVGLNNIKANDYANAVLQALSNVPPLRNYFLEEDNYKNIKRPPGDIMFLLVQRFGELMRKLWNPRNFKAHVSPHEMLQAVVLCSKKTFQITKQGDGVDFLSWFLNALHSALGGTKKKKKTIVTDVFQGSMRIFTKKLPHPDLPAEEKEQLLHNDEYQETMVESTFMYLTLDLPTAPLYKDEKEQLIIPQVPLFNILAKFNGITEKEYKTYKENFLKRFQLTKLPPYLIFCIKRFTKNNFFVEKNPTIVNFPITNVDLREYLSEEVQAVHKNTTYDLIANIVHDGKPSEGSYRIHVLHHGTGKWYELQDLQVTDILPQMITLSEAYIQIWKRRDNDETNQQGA
How it was run: as §1

USP4 = target: T4, USP4 (UniProt Q13107)
T4 sequence (whole entry): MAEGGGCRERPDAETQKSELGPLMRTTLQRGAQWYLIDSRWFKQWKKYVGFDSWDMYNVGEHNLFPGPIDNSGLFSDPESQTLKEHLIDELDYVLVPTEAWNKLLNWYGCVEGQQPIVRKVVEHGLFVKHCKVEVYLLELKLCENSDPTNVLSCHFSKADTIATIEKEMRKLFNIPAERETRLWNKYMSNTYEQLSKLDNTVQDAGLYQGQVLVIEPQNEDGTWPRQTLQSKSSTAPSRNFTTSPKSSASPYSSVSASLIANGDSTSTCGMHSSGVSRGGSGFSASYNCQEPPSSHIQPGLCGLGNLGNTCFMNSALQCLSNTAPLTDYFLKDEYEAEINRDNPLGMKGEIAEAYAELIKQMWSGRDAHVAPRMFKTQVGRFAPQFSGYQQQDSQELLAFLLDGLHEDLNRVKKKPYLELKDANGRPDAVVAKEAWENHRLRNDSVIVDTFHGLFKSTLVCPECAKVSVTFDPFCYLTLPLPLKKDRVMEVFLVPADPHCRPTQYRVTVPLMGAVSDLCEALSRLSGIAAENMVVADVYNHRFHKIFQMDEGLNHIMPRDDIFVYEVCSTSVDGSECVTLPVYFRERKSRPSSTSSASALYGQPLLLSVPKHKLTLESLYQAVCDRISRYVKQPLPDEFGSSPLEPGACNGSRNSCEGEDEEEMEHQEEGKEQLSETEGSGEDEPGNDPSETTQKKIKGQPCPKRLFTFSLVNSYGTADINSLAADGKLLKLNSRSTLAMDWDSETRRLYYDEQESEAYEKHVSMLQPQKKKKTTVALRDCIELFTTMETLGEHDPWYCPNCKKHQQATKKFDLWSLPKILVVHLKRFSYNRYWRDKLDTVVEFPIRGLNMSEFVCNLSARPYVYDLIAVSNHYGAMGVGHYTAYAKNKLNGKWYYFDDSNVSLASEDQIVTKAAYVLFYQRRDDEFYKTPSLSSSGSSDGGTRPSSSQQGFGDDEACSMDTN
How it was run: as §1

Measured: log2 ratio of Biotin-Ahx-Ub-VS probe labelling

O=C(CCl)N1CCc2sccc2C1
inactive: USP34 -0.165 | USP36 -0.212 | USP38 -0.305 | USP39 0.0206 | USP4 -0.861
